DUSP3 inh – VHR1 phosphatase inhibitors, primary screen, biochemical, absorbance, uHTS; Dual specificity protein phosphatase 3 (Homo sapiens), P51452; recombinant VHR phosphatase, pNPP absorbance; inhibition, % at 13.3 µM; 290,000 tested, 0.52% active; in the data active = inhibition above about 50%
Target sequence (P51452 whole entry, looked up): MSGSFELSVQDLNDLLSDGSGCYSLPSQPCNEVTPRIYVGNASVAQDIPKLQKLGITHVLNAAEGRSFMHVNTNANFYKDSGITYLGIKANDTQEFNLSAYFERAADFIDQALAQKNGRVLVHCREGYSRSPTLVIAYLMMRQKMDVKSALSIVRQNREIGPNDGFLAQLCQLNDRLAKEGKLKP
Vc quorum ag – inducers of Vibrio cholerae quorum light production without autoinducers, primary screen, BH1578 luxS cqsA deficient, single point | V. cholerae BH1578 lux reporter, luminescence, 6 h | activation, % at 18.7 µM | 350,000 tested, 0.16% active | AID 588436, 2011; in the data active = activation mostly above about 9.7%, no sharp cut-off
SARS 3CLpro inh – SARS-CoV 3CLpro protease inhibitors, primary screen, biochemical, quenched FRET | Replicase polyprotein 1ab (Severe acute respiratory syndrome coronavirus), P0C6X7 | recombinant SARS-CoV 3CLpro, quenched FRET peptide cleavage | inhibition, % at 6 µM | 290,000 tested, 0.14% active; in the data active = inhibition above about 12%
BJeLR lethal – MLPCN primary cell-based screen for lethality selective to Ras in HRASV12 cells; BJeLR (HRASV12) viability, CellTiter-Glo ATP luminescence, 48 h; inhibition, % (concentration not given with the values); 300,000 tested, 0.17% active; in the data active = inhibition above about 50%
MazF activator – activators of E. coli MazEF toxin-antitoxin RNase, primary screen, biochemical, fluorescence, uHTS; FAM/BHQ RNA-DNA oligo cleavage fluorescence, 5 h; activation, % at 20 µM; 350,000 tested, 0.32% active; AID 504720, 2011; in the data active = activation above about 50%
Target sequence (P0AE70 whole entry, looked up): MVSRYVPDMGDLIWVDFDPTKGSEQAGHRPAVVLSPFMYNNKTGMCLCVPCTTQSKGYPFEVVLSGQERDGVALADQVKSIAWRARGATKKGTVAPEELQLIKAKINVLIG
PfHsp40 rescue – rescue of yeast from PfHsp40 toxicity, primary screen, S. cerevisiae, ATP luminescence | AID 504582, 2011 | growth rescue, % at 12.5 µM | 340,000 tested, 0.68% active | S. cerevisiae expressing PfHsp40, growth rescue; in the data active = growth rescue above about 28%, passing the limit was not always enough;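 note: yeast W303a lacking pdr1 and pdr3 grown in galactose medium; growth measured after three days at 30 °C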
The depositor's hits bear a star; i = inactive; ? = inconclusive; / = not tested or not shown. Compounds with a hit are over-represented: about 1.7% of the library has one in this group of screens.

SMILES | DUSP3 inh | Vc quorum ag | SARS 3CLpro inh | BJeLR lethal | MazF activator | PfHsp40 rescue
COc1cc(/C=N/N2CCCCC2)cc([N+](=O)[O-])c1O | 60* | i | -1 | -7 | -3 | 0
Fc1ccccc1-c1csc(-c2cccnc2)n1 | 5 | -1 | 1 | 3 | -5 | 0
CCC1CCCCN1S(=O)(=O)c1ccc(C(=O)Nc2nnc(-c3cccs3)o2)cc1 (configuration not stated) | 14 | -7 | 3 | / | -1 | 60*
COc1ccc(N2C(=O)NC(=O)/C(=C\c3cn(C)c4ccccc34)C2=O)cc1 | 16 | -1 | 1 | 8 | 290* | 0
Cc1ccc(C(C)NC(=O)/C(C#N)=C\c2c(C)[nH]c3ccccc23)cc1 (configuration not stated) | 12 | -12 | 2 | -9 | 11 | 1
CC(=O)c1cccc(-c2ccnc3c2CC(C(=O)NCc2ccco2)O3)c1 (configuration not stated) | / | 0 | / | / | / | /
Cc1nc2ccccc2c(=O)n1/N=C/c1ccccc1O | 17 | 0 | 8 | 3 | -1 | 0
Cn1c(=O)c(C(=O)NNC(=O)c2ccccc2Cl)c(O)c2ccccc21 | -29 | 0 | -1 | 4 | 12 | 82*
O=Nc1c2cc3ccccc3[nH]c-2c2ccccc12 | / | -4 | / | / | 16 | 54*
Cn1c2ccc(F)cc2c2nc3ccccc3nc21 | 39 | i | 3 | 0 | 111* | ?
CC(=O)c1ccccc1N(C(=O)c1ccco1)C(C(=O)NC1CCCC1)c1ccc(C)cc1 (configuration not stated) | 51* | 0 | -3 | -3 | 4 | 0
O=C(CCS(=O)(=O)c1ccc(Br)cc1)N1CCN(c2ccc(F)cc2)CC1 | 50* | 0 | -2 | -1 | 2 | 1
Cc1ccc(C(=O)Nc2cccc(C(=O)N/N=C/c3ccc(F)cc3)c2)cc1 | 23 | -4 | -7 | -3 | 63* | 3
CCCOc1ccc(C(=O)NNC(=S)NC(=O)c2ccco2)cc1 | 2 | -1 | -2 | 12 | 3 | 108*
CC(c1ccccc1)n1c(Br)nc2c1c(=O)[nH]c(=O)n2C (configuration not stated) | -12 | -1 | 2 | -7 | -1 | -1
O=c1[nH]c(=O)n(C2CCCCC2)c(O)c1/C=C/C=Nc1ccccc1 | -4 | 0 | 1 | 8 | 96* | 1
NC(=O)C1CCN(c2nc(-c3ccccc3C(F)(F)F)cs2)CC1 | / | 1 | / | / | 4 | -2
O=C(NCc1ccccc1)C1COc2ccccc2O1 (configuration not stated) | -9 | i | 1 | -2 | 3 | 1
O=C(Sc1cccc2cccnc12)c1ccc(F)cc1 | 14 | / | 0 | / | / | /
O=C(Nc1ccccc1)c1ccc(NCCN2C(=O)CCC2=O)c([N+](=O)[O-])c1 | -8 | -2 | 0 | 4 | 51* | 0
Clc1ccc2[nH]c(-c3ccccc3)cc2c1 | 14 | i | -3 | -2 | 13 | 65*
CC(N=C1NS(=O)(=O)c2ccccc21)C(=O)OCC(=O)N(C)C1CCS(=O)(=O)C1 (configuration not stated) | / | i | / | / | 5 | -1
c1ccc(-c2csc3nnc(SCc4ccc5c(c4)OCCO5)n23)cc1 | 39 | 10 | -2 | 4 | -10 | 0
CCOC(=O)C1=NN(c2ccccc2)C(=O)C1 | -11 | i | 2 | -6 | -5 | 113*
CCOC(=O)c1c(C)[nH]c(C)c1C(=O)CSc1nc2ccccc2n1CC | 55* | 0 | 3 | -5 | 1 | 1
SMILES | DUSP3 inh | Vc quorum ag | SARS 3CLpro inh | BJeLR lethal | MazF activator | PfHsp40 rescue
OCCN1CCN(C(c2cccs2)c2ccc3cccnc3c2O)CC1 (configuration not stated) | 2 | / | -2 | / | / | /
CSC[C@H]1CN(CCc2ccccc2)C(=O)[C@@H]1CC(=O)Nc1ccc(Br)cc1 | / | 0 | / | / | 3 | /
CC(=O)Nc1ccc(Nc2cc(C(C)C)nc3c(-c4ccccc4)c(C)nn23)cc1 | -6 | -3 | 0 | 11 | -12 | 97*
O=C(NCCC(=O)N1CCCC(C(F)(F)F)C1)c1ccc(Br)cc1 (configuration not stated) | 5 | i | 5 | -10 | 2 | 0
Cc1ccc(C)c(-c2ccc(=O)n(Cc3ccc(F)cc3Cl)n2)c1 | 5 | 0 | 3 | -1 | 1 | 6
CC1(C(=O)Nc2cccc3c2CCCC3)CCN1C(=O)Cc1ccccc1Cl (configuration not stated) | / | -4 | / | / | / | /
O=C(Nc1ccc(F)cc1F)c1ccccc1NC(=O)C1CC=CCC1C(=O)O (configuration not stated) | 2 | 0 | -2 | -2 | 1 | -1
C(=Cc1c[nH]c2ccccc12)c1nccc2ccccc12 | / | -1 | / | / | 113* | 4
O=C(NC(=S)NCc1ccc2c(c1)OCO2)c1ccccc1 | -2 | i | 9 | 9 | 0 | 52*
COc1cc(-c2noc(C)c2C#Cc2ccsc2)cc(OC)c1OC | -3 | i | -7 | 25 | -18 | 1
O=C(N1CCN(c2cccc(Cl)c2)CC1)C1(S(=O)(=O)c2ccc(Cl)cc2)CC1 | -21 | 0 | 3 | -11 | -9 | 83*
CCC(=O)Nc1nnc(SCC(=O)N2c3ccccc3CC2C)s1 (configuration not stated) | 3 | 17* | 0 | -4 | 7 | 1
Cc1cc(C)c(S(=O)(=O)c2ccc(C(C)(C)C)cc2)c(Cl)n1 | 53* | 0 | 0 | 0 | -6 | 2
CSc1ncccc1C(=O)NC1CCCCCCC1 | 5 | i | -3 | -5 | -10 | -1
CC(=O)c1cccc(NC(=O)N2CCCC2C(=O)Nc2ccc3c(c2)OCO3)c1 (configuration not stated) | 57* | 1 | -3 | -8 | 3 | 0
CCCCC(NC(=O)Cc1c(C)c2cc3c4c(oc3cc2oc1=O)CCCC4)C(=O)O (configuration not stated) | -1 | 0 | 5 | -3 | 0 | 2
C[C@@H]1CN([C@@H](C)CO)C(=O)CCCn2nncc2CO[C@H]1CN(C)C(=O)NC1CCCCC1 | / | i | / | / | -1 | /
O=C(CSc1ccccc1)NC(=O)NCc1ccccc1 | 23 | 0 | 4 | 4 | 8 | 84*
O=C(COC(=O)c1ccc(Br)o1)NCc1ccc(F)cc1 | / | -2 | / | / | 6 | 0
CCCNC1=C(N(C(C)=O)c2cccc(F)c2)C(=O)c2ccccc2C1=O | -11 | 0 | 2 | 44 | -2 | 49*
Cc1ccc(CNC(=O)CCSCc2ccc(C)cc2)cc1 | -16 | i | 0 | -2 | 3 | 0
COc1ccc(OC)c(CNc2ccc3c(c2)CCC3)c1 | 0 | 0 | 0 | 0 | 1 | -1
Cc1cccc(NC(=S)NNC(=O)c2csc3c2CCCC3)c1 | 36 | i | 7 | 0 | 6 | 141*
Cc1ccc(N(C)S(=O)(=O)c2cccc(C(=O)NCC(c3ccco3)N3CCCC3)c2)cc1 (configuration not stated) | / | i | / | / | 0 | -2
CC(NC(=O)OC(C)(C)C)C(=O)Oc1ccc2ccc(=O)oc2c1 (configuration not stated) | 0 | -1 | 0 | / | 7 | -1
